Data: PubChem BioAssay AID493098 (Sanford-Burnham Center for Chemical Genomics, 2011)
The whole screen tested about 340,000 compounds, of which about 1,700 (0.5%) were called active.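 How the source made its calls: active means compounds whose inhibition of the agonist-driven luminescence signal at 20 µM reaches about 50% (limit read from the data); inactive means the rest.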 The full list was thinned out, with actives kept by preference.

Molecular target: C-C chemokine receptor type 6 (Homo sapiens) (UniProt P51684)
Sequence (P51684 whole entry, looked up): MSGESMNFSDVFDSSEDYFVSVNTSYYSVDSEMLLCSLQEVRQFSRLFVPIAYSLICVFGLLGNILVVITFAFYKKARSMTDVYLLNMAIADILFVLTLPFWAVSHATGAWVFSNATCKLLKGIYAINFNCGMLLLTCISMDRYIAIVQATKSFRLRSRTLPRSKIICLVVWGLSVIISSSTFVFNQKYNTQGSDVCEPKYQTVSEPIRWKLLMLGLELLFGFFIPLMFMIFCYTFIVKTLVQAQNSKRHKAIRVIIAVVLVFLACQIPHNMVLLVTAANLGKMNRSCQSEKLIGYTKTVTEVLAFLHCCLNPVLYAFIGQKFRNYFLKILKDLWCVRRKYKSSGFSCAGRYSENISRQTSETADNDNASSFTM
Experiment: blockers of CCL20-driven beta-arrestin recruitment to CCR6 – cell-based, CHO-K1, luminescence, uHTS, primary screen (AID 493098);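 further: cells stimulated with CCL20 at 14 nM final; plate controls were DMSO with CCL20 for no effect and DMSO without agonist for full effect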
Details: CHO-K1 CCR6 PathHunter beta-arrestin, CCL20-stimulated, at 20 µM, hits give high values

inhibition, active:
O=[N+]([O-])c1ccccc1S(=O)(=O)Nc1cccc2cccnc12 54.6%
O=C(CCl)NNc1cccc(Cl)n1 60.7%
CC(C)OC(=O)CN1C(=O)C(=O)c2ccccc21 108%
CN(CC(=O)Nc1ccc(OC(F)F)cc1)S(=O)(=O)/C=C/c1ccccc1 59.9%
O=c1ccc2c(-c3ccccc3S(=O)(=O)O)c3ccc(O)c(O)c3oc-2c1O 64.6%
Oc1ccc2ccccc2c1N=Nc1nccs1 94.3%
COc1ccc(C(=O)NC(=S)NNC(=O)CCc2ccccc2)cc1 63.5%
O=[N+]([O-])c1cc(Cl)cc(/C=N/NC(=S)Nc2cc(S(=O)(=O)N3CCOCC3)ccc2Cl)c1O 63.1%
Cc1ccc2cccc(O)c2[n+]1[O-] 54.9%
COc1cc(/C=C2/C(=O)NN(c3ccc(F)cc3)C2=O)cc([N+](=O)[O-])c1O 51.9%
O=[N+]([O-])c1c(NCCO)cc(Sc2nc3ccccc3s2)c2nonc12 114%
Oc1ccc(N=Nc2nccs2)c(O)c1 67%

inhibition, inactive:
CCn1c(=S)[nH]c2cc(S(=O)(=O)N3CCOCC3)ccc21 -2.44%
CC(Sc1nc2c([nH]c3ccccc32)c(=O)n1C)c1ccccc1 (stereo not given) 5.65%
O=C(O)c1ccccc1/C=N/Nc1ccc(S(=O)(=O)Nc2ccc(Cl)cc2)cc1[N+](=O)[O-] 46.4%
COc1cc(CN2CC(C)CC(C)C2)cc([N+](=O)[O-])c1O (stereo not given) 5.99%
C#CCO[C@@H]1C[C@H](n2cnc3c(=O)[nH]c(NC(=O)C(C)C)nc32)O[C@@H]1CO -6.43%
COc1ccc(CNc2nccs2)cc1 19.1%
Cc1nnc(NC(=O)Cn2c(=O)sc3ccccc32)s1 -5.17%
COc1ccc(C(=O)c2oc3ccc(Br)cc3c2NC(C)=O)cc1 3.07%
COc1cc(OC)cc(-c2cc3nc(C4CCN(C(=O)OC(C)(C)C)CC4)cc(=O)n3[nH]2)c1 -12.3%
COc1ccc(NC(=O)c2oc3ccc(S(=O)(=O)N4CCOCC4)cc3c2C)cc1 8.2%
COc1cccc(NC(=O)c2cc(S(=O)(=O)N3CCc4ccccc43)cn2C)c1 -11.8%
CCCCS(=O)c1snnc1C (stereo not given) 4.33%
CCn1c(=O)c2ccccc2n(CC(=O)N2CCCc3ccccc32)c1=O 9.45%
CCOC(=O)c1c(C)[nH]c(C)c1S(=O)(=O)NCCCc1ccco1 0.21%
COc1ccc(CCOC(=O)CNC(=O)c2ccc(Cl)cc2Cl)cc1 27.9%
Cc1cccc(NC(=O)CCN2CC(C)CC(C)C2)c1 (stereo not given) 8.72%
O=C(NN=Cc1ccc([N+](=O)[O-])cc1)C1CC1 -1.3%
COC(=O)Cc1ccc(NC(=S)NCc2ccccc2)cc1 -10.8%
Cc1ccc(Cn2c(C)c3cnn(CC(=O)NCc4ccccn4)c(=O)c3c2C)cc1 -8.58%
COc1cc(CNc2ncn[nH]2)ccc1OCc1ccccc1C -5.7%
COc1ccc(C(=O)NCC(=O)N/N=C/c2cccnc2)cc1 -3.8%
CC(C)N(Cc1ccccc1)C(=S)Nc1ccc(OC(F)F)cc1 18.4%
COCC1CCCN(Cc2cn[nH]c2-c2cc3ccccc3o2)C1 (stereo not given) 7.28%
COc1cc2c(-c3ccc4c(c3)OCO4)c(-c3ccsc3)oc(=O)c2cc1OC 21%
O=C(NC1CC1)C(Cc1ccccc1)NS(=O)(=O)c1ccccc1F (stereo not given) 6.69%
COC(=O)c1cccc(C(=O)N2CCC(CCC(=O)NCc3ccc(F)cc3)CC2)c1 7.16%
CCc1c(C)nc2c(-c3ccccc3)c(C)nn2c1Nc1ccc(NC(C)=O)cc1 4.32%
CC1CN(Cc2ccco2)C(=S)N(c2ccccc2)C1=O (stereo not given) 9.82%
Cc1ccc(-n2c(O)c(C=Nc3ccc(S(=O)(=O)Nc4ncccn4)cc3)c3ccccc3c2=O)cc1C 13.7%
Cc1nc2nc(C)c(NS(=O)(=O)c3ccc(C(C)(C)C)cc3)c(=O)n2[nH]1 6.13%
S=C(NN=C1CCN(Cc2ccccc2)CC1)NC1CCCCC1 21.4%
Cc1cc(NC(=O)CCC(=O)N(Cc2ccccc2)C(C(=O)NC2CCCC2)c2ccc(C)o2)no1 (stereo not given) 7.11%
CCOC(=O)CCNC(=O)N1CCCC(C(=O)c2ccccc2SC)C1 (stereo not given) -6.81%
COc1ccc(C(=O)NC2CC2)cc1OC1CCN(C/C=C/c2ccccc2)CC1 3.46%
O=C(O)CCN(Cc1ccccc1)S(=O)(=O)c1c(Cl)cccc1Cl 4.62%
Cc1cccc(NC(=O)Cc2ccc(Br)cc2)n1 13.2%
CCOc1ccc(NC(=O)c2nc(SCC)ncc2Cl)cc1 3.21%
CCN(CC)C(=O)CSc1nnc(CNc2ccc(F)cc2)n1Cc1ccco1 6.14%
CN(C)S(=O)(=O)Oc1ccccc1C(=O)Nc1ccccc1Cl 8.47%
CN(CC(=O)Nc1cccc(F)c1)C(=O)C1CSC2(C)CCC(=O)N12 (stereo not given) 9.77%
O=c1[nH]c(CN2CCN(S(=O)(=O)c3ccc4c(c3)OCCO4)CC2)nc2sc3c(c12)CCCC3 10.3%
C#CCOc1ccc(/C=C2/C(=O)NN(c3ccccc3)C2=O)cc1OC 12%
CCC(C)N1C(=O)S/C(=C/c2ccc(Sc3nc4ccccc4[nH]3)o2)C1=O (stereo not given) 15.6%
CC(=O)NC(CC(=O)Nc1ccc(S(=O)(=O)N2CCOCC2)cc1)c1ccccc1 (stereo not given) 4.97%
COc1ccc2oc(=O)cc(-c3cc4ccccc4o3)c2c1 10.7%
COc1ccc(OC)c(CCNC(=O)c2nn(C)c3c2CS(=O)(=O)c2ccccc2-3)c1 9.14%
CCC(C)N(C(=O)Cn1nc(C)c([N+](=O)[O-])c1C)C1CCS(=O)(=O)C1 (stereo not given) -5.11%
Cc1c(NC(=O)CSc2nnnn2-c2ccc(C(=O)O)cc2)c(=O)n(-c2ccccc2)n1C 10.9%
